In the supplement of paper PMC7156485 one finds cell number and H1.0 immunofluorescence intensity data, which are given here for 22 molecules.

Common to all, as to conditions: concentration: 10 µM; 24 h
In assay [1] the test system is HCC1569. The experiment in a line: cell number relative to DMSO (% of DMSO); higher = more cells (less growth inhibition / toxicity). The essentials: (§1)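 Using 384-well plates with 800 cells per well in RPMI plus 10% FBS, HCC1569 and TDF cells were exposed to compounds at 10 µM, in triplicate, for 24 h at 37 °C. Imaging of six fields per well at ×10 followed H1.0 and DAPI staining. The reported quantity, H1.0 nuclear intensity or cell number, is a median of replicates given as percent of the plate control, and HCC1569 values were smoothed for positional effects.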

Assay [2] relates to TDF. Described as above. The gist of the method:
as §1

For assay [3], the system named is TDF. As to the kind of experiment: H1.0 immunofluorescence intensity relative to DMSO (% of DMSO); higher = stronger H1.0 induction, active = 120 or more. The gist of the method: as §1
For assay [4], the system named is HCC1569. As to the kind of experiment: H1.0 immunofluorescence intensity relative to DMSO (% of DMSO); higher = stronger H1.0 induction, active = 140 or more. The essentials:
as §1

± gives the standard deviation of the averaged measurements.
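Throughout, for H1.0 immunofluorescence intensity relative to DMSO: TDF is a line of transformed human dermal fibroblasts of mesenchymal origin.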
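Throughout, for cell number relative to DMSO: TDF denotes transformed human dermal fibroblasts of mesenchymal origin.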

In the case of `CC1COC2=C1C(=O)C(=O)c1c2ccc2c1CCCC2(C)C` (stereo not drawn) [Cryptotanshinone], the cell number in assay [1] was 96.6; in assay [2], 64.9. Further, the figures for the H1.0 immunofluorescence intensity in assay [3] and in assay [4] were 106 (inactive) and 100 (inactive), respectively.

Turning to `CC(C)CCNC(=O)C(CC(C)C)NC(=O)C1OC1C(=O)O` (stereo not drawn), the cell number turned out to be 106 in assay [1] and 96.1 in assay [2]. The H1.0 immunofluorescence intensity in assay [3] was 100 (inactive); in assay [4], 92.5 (inactive).

For `CC(=O)C1(O)CCC2C3CCC4=CC(=O)CCC4(C)C3CCC21C` (stereo not drawn) [17alpha-hydroxyprogesterone], the cell number in assay [1] was found to be 98.8; in assay [2], 98.3. Besides, the H1.0 immunofluorescence intensity was 99 (inactive) in assay [3] and 99.8 (inactive) in assay [4].

For the molecule `CCC1OC(=O)C(C)C(OC2CC(C)(OC)C(O)C(C)O2)C(C)C(OC2OC(C)CC(N(C)C)C2O)C(C)(O)CC(C)CN(C)C(C)C(O)C1(C)O` (stereo not drawn) [Azithromycin], the figures for the cell number in assay [1] and in assay [2] were 106 and 109, respectively. Moreover, the H1.0 immunofluorescence intensity in assay [3] was 91.2 (inactive); in assay [4] it was 105 (inactive).

For the molecule `CC(C)c1cccc(O)c(=O)c1` [Hinokitiol], the cell number in assay [1] came out at 83.8; in assay [2] it was 83. Also, the H1.0 immunofluorescence intensity in assay [3] is 89.5 (inactive); in assay [4] it was 94.8 (inactive).

Consider `CN(C)CCOC(C)(c1ccccc1)c1ccccn1.O=C(O)CCC(=O)O` (stereo not drawn) [Doxylamine succinate], for which the values for the cell number in assay [1] and in assay [2] were 99.5 and 101, respectively. The H1.0 immunofluorescence intensity in assay [3] is 97.5 (inactive); in assay [4], 87.7 (inactive).

For the molecule `COc1ccc(C2(C#N)CCC(C(=O)O)CC2)cc1OC1CCCC1` (stereo not drawn), the cell number in assay [1] was 105; in assay [2] it was 99.6. The H1.0 immunofluorescence intensity is 98.8 (inactive) in assay [3] and 90.2 (inactive) in assay [4].

For the molecule `CC(C)C(=O)Nc1ccc([N+](=O)[O-])c(C(F)(F)F)c1` [Flutamide], the cell number is 81.3 ± 22 in assay [1] and 66.1 ± 48 in assay [2]. Besides, the results for the H1.0 immunofluorescence intensity in assay [3] and in assay [4] were 112 (inactive) and 135 (inactive), respectively.

As for `CNc1nc(-c2ccc3c(N)n[nH]c3c2)cc(N2C[C@@H](C(=O)NC3CCCCC3)CC[C@H]2C)n1`, the cell number amounted to 52.3 in assay [1] and 77.9 in assay [2]. Moreover, the values for the H1.0 immunofluorescence intensity in assay [3] and in assay [4] were 115 (inactive) and 161 (active), respectively.

With `CC(C)NCC(O)COc1cccc2ccccc12` (stereo not drawn) [Propranolol S(-)], the cell number is 102 in assay [1] and 104 in assay [2]. Moreover, the H1.0 immunofluorescence intensity in assay [3] is 102 (inactive); in assay [4] it was 101 (inactive).

Consider `COc1ccc(OC)c2c(=S)c3ccccc3[nH]c12`, for which the cell number in assay [1] was 105; in assay [2] it was 92. In addition, the H1.0 immunofluorescence intensity in assay [3] was 106 (inactive); in assay [4], 111 (inactive).

For the molecule `O=C([O-])C=CC(O)c1ccc(Cl)cc1.[Na+]` (stereo not drawn), the cell number in assay [1] is 105; in assay [2], 97.4. The H1.0 immunofluorescence intensity in assay [3] was 95.7 (inactive); in assay [4] it was 92.9 (inactive).

As for `CC1(C)CCC=[N+]1[O-]` [5,5-Dimethyl-1-pyrroline-N-oxide], the cell number in assay [1] turned out to be 100; in assay [2], 105. For the same molecule, the H1.0 immunofluorescence intensity in assay [3] was 94.2 (inactive); in assay [4] it was 99.5 (inactive).

Take `O=C(Nc1ncc([N+](=O)[O-])s1)c1ccc([N+](=O)[O-])c(Cl)c1` [3-chloro-4-nitro-N-(5-nitrothiazol-2-yl)benzamide]: the cell number in assay [1] was 84.1; in assay [2], 83.6. Besides, the H1.0 immunofluorescence intensity is 108 (inactive) in assay [3] and 122 (inactive) in assay [4].

On to `CCCCCC=CCC=CCC=CCC=CCCCCCC(=O)O` [Adrenic acid (22:4 n-6)], for which the cell number was found to be 99 in assay [1] and 107 in assay [2]. For the same molecule, the results for the H1.0 immunofluorescence intensity in assay [3] and in assay [4] were 108 (inactive) and 99.9 (inactive), respectively.

Consider `COc1cc2c(CCNC(C)=O)c[nH]c2cc1Cl` [6-Chloromelatonin], for which the values for the cell number in assay [1] and in assay [2] were 101 and 106, respectively. Moreover, the H1.0 immunofluorescence intensity in assay [3] was 94.8 (inactive); in assay [4], 90 (inactive).

Take `Cc1cnc(NC(=O)C2=C([O-])c3ccccc3S(=O)(=O)N2C)s1.[Na+]` [Meloxicam sodium]: the cell number turned out to be 102 in assay [1] and 115 in assay [2]. In addition, the H1.0 immunofluorescence intensity in assay [3] was 91.1 (inactive); in assay [4], 97.1 (inactive).

As for `CCOC(=O)C1=CC(OC(CC)CC)C(NC(C)=O)C(N)C1` (stereo not drawn) [Oseltamivir], the cell number was 104 in assay [1] and 100 in assay [2]. Besides, the H1.0 immunofluorescence intensity in assay [3] is 94 (inactive); in assay [4], 99.4 (inactive).

In the case of `CCCc1nc(C)c2c(=O)nc(-c3cc(S(=O)(=O)N4CCN(CC)CC4)ccc3OCC)[nH]n12` [Vardenafil], the cell number in assay [1] was 105; in assay [2], 108. Also, the H1.0 immunofluorescence intensity was 91 (inactive) in assay [3] and 100 (inactive) in assay [4].

In the case of `CC(C)(C)C(=O)C(Oc1ccc(Cl)cc1)n1ccnc1` (stereo not drawn) [Climbazole], the cell number in assay [1] came out at 99.5; in assay [2] it was 98.7. Further, the H1.0 immunofluorescence intensity was 92.2 (inactive) in assay [3] and 99.3 (inactive) in assay [4].

In the case of `COc1nccc(-c2c(-c3ccc(F)cc3)ncn2C2CCC(O)CC2)n1` (stereo not drawn), the figures for the cell number in assay [1] and in assay [2] were 100 and 112, respectively. Besides, the results for the H1.0 immunofluorescence intensity in assay [3] and in assay [4] were 85.5 (inactive) and 117 (inactive), respectively.

Turning to `COc1ccccc1N1CCN(CCCCNC(=O)c2ccc3ccccc3c2)CC1`, the cell number is 99.1 in assay [1] and 111 in assay [2]. The figures for the H1.0 immunofluorescence intensity in assay [3] and in assay [4] were 106 (inactive) and 97.4 (inactive), respectively.
